We go through 4 compounds from PubChem BioAssay (NCI).

Several values for one entry are separate records, joined by “and”; a condition that tells them apart may be missing. Identical values can stand only once. Compounds without any hit were thinned out: in the full panel of roughly 83,000, 20% have a hit.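 Single-concentration screen, 48 h exposure, 96-well plates. Endpoint: percent growth. Below 10 = active.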 Activity calls are given as the source filed them.

Test systems include NCI-H23 lung; NCI-H226 lung; NCI-H322M lung; HOP-62 NSCLC; NCI-H460 lung; HOP-92 NSCLC; NCI-H522 lung; A549/ATCC NSCLC; 786-0 renal; COLO 205 colon; DU-145 prostate; K-562 leukemia; MALME-3M melanoma; MDA-MB-231 breast; RXF 393 renal; SF-268 CNS; SF-295 CNS; SF-539 CNS; UACC-257 melanoma; M14 melanoma.
Experiment in all cases: NCI-60 one-dose screen, 48 h (100 = growth as untreated, 0 = no growth, -100 = all killed)
What all share (conditions): 10 µM unless noted

As to `CCOc1ccc2nc3cc(N)ccc3c(N)c2c1`, the growth was 46.3% (inactive) and 40.5% (inactive) in the assay on NCI-H23 lung; 20.2% (inactive) and 44.6% (inactive) with NCI-H226 lung; 36.7% (inactive) and 28.8% (inactive) in the assay with NCI-H322M lung; 23% (inactive) and 26.8% (inactive) with HOP-62 NSCLC; 29.3% (inactive) and 61.9% (inactive) in the assay with NCI-H460 lung; 58.3% (inactive) in the assay with HOP-92 NSCLC. Moreover, the growth was 0.893% (active) and 10.4% (inactive) with NCI-H522 lung; 77.6% (inactive) and 77.2% (inactive) in the assay on A549/ATCC NSCLC; 24.2% (inactive) and 13.8% (inactive) with 786-0 renal; 71.1% (inactive) and 75.9% (inactive) with COLO 205 colon; 64.2% (inactive) and 67.6% (inactive) with DU-145 prostate; 113% (inactive) and 57.9% (inactive) in the assay on K-562 leukemia. Besides, the growth is -18.6% (active) and -14.8% (active) in the assay with MALME-3M melanoma; 86.5% (inactive) in the assay with MDA-MB-231 breast; 55.5% (inactive) and 43.2% (inactive) in the assay on RXF 393 renal; -39.5% (active) and -36.7% (active) with SF-268 CNS; 30.4% (inactive) and 16.5% (inactive) with SF-295 CNS; 34.9% (inactive) and 31.7% (inactive) with SF-539 CNS. For the same compound, the growth with UACC-257 melanoma is 62.3% (inactive) and 67.3% (inactive); in the assay with M14 melanoma it was 90.3% (inactive) and 75.8% (inactive).
On to `CNc1ccc2nc3ccc(=[N+](C)C)cc-3sc2c1`, for which the growth with NCI-H23 lung is 1.76% (active) and -7.91% (active); with NCI-H226 lung, 63% (inactive) and 51.4% (inactive); in the assay on NCI-H322M lung it was 30.7% (inactive) and 28.1% (inactive); with HOP-62 NSCLC it was 7.64% (active) and 7.54% (active); in the assay on NCI-H460 lung, 9.72% (active) and 11.9% (inactive); with HOP-92 NSCLC, 36.4% (inactive) and -4.83% (active). Besides, the growth with NCI-H522 lung is -19.9% (active) and 8.62% (active); in the assay with A549/ATCC NSCLC, 3.27% (active) and 5.26% (active); in the assay with 786-0 renal, 37.7% (inactive) and 20.6% (inactive); in the assay on COLO 205 colon, -22.3% (active) and -30.4% (active); in the assay on DU-145 prostate it was 42.4% (inactive) and 7.81% (active); in the assay with K-562 leukemia it was 8.78% (active) and 22.8% (inactive). The growth is -28.2% (active) and -24.3% (active) in the assay on MALME-3M melanoma; 4.03% (active) and -13.7% (active) in the assay with MDA-MB-231 breast; 58.3% (inactive) and 32.9% (inactive) in the assay with RXF 393 renal; 5.13% (active) and 2.8% (active) with SF-268 CNS; -7.68% (active) and 7.95% (active) in the assay with SF-295 CNS; -6.95% (active) and -15.6% (active) in the assay with SF-539 CNS. Moreover, the growth was -22.2% (active) and -27.4% (active) with UACC-257 melanoma; 3.79% (active) and -23.3% (active) with M14 melanoma.
As for `O=C(O)CN(CCN(CC(=O)O)CC(=O)O)CCN(CC(=O)O)CC(=O)O`, the growth with NCI-H23 lung is -19% (active) and 104% (inactive) and 110% (inactive); with NCI-H226 lung it was 15.7% (inactive) and 98.6% (inactive) and 90.3% (inactive); in the assay with NCI-H322M lung it was -3.44% (active) and 107% (inactive) and 116% (inactive); in the assay on HOP-62 NSCLC, -75.5% (active) and 97.4% (inactive) and 99.5% (inactive); in the assay with NCI-H460 lung it was -51.4% (active) and 119% (inactive); in the assay on HOP-92 NSCLC, 103% (inactive) and 102% (inactive). Further, the growth in the assay on NCI-H522 lung was -27.9% (active) and 107% (inactive) and 88.5% (inactive); with A549/ATCC NSCLC it was -85.5% (active) and 106% (inactive) and 98.9% (inactive); in the assay with 786-0 renal, -20.3% (active) and 102% (inactive) and 105% (inactive); in the assay with COLO 205 colon, 23% (inactive) and 91.5% (inactive) and 104% (inactive); in the assay on DU-145 prostate, -12.6% (active) and 114% (inactive) and 106% (inactive); with K-562 leukemia it was 4.41% (active) and 114% (inactive) and 103% (inactive). The growth in the assay on MALME-3M melanoma was -4.09% (active) and 112% (inactive) and 102% (inactive); with MDA-MB-231 breast, 35.8% (inactive) and 100% (inactive) and 90.7% (inactive); in the assay on RXF 393 renal it was -19.3% (active) and 108% (inactive) and 109% (inactive); with SF-268 CNS, 1.46% (active) and 114% (inactive) and 105% (inactive); in the assay on SF-295 CNS, -23.9% (active) and 112% (inactive) and 105% (inactive); in the assay with SF-539 CNS, -42.7% (active) and 104% (inactive). Moreover, the growth was 0.783% (active) and 105% (inactive) and 102% (inactive) in the assay with UACC-257 melanoma; 18.2% (inactive) and 88.8% (inactive) and 102% (inactive) in the assay on M14 melanoma.
Consider `CC(=O)Nc1ccc2cc3ccc(NC(C)=O)cc3nc2c1`, for which the growth with NCI-H23 lung was 74.2% (inactive) and 75% (inactive); in the assay on NCI-H226 lung it was 71% (inactive) and 69.8% (inactive); in the assay with NCI-H322M lung, 64.3% (inactive) and 46.1% (inactive); with HOP-62 NSCLC, 70.9% (inactive) and 67% (inactive); with NCI-H460 lung it was 93.6% (inactive) and 106% (inactive); in the assay with HOP-92 NSCLC it was 60.6% (inactive). Also, the growth was 74.3% (inactive) and 77.7% (inactive) with NCI-H522 lung; 107% (inactive) and 115% (inactive) in the assay with A549/ATCC NSCLC; 63.9% (inactive) and 52.1% (inactive) in the assay with 786-0 renal; 93.7% (inactive) and 91.4% (inactive) in the assay on COLO 205 colon; 64.5% (inactive) and 38.2% (inactive) with DU-145 prostate; 66% (inactive) and 98.4% (inactive) with K-562 leukemia. In addition, the growth in the assay with MALME-3M melanoma is 134% (inactive) and 94.6% (inactive); in the assay with MDA-MB-231 breast, 65% (inactive) and 75.7% (inactive); with RXF 393 renal, 82.7% (inactive) and 103% (inactive); with SF-268 CNS, 64.2% (inactive) and 57% (inactive); in the assay on SF-295 CNS, 71.9% (inactive) and 57.9% (inactive); in the assay with SF-539 CNS, 96.4% (inactive) and 87.4% (inactive). Also, the growth in the assay on UACC-257 melanoma was 111% (inactive) and 118% (inactive); with M14 melanoma it was 88% (inactive) and 87.8% (inactive).
